In PubChem BioAssay AID1321 (The Scripps Research Institute Molecular Screening Center, 2008):
“And” between values parts separate entries of the source, which are not always exact repeats. Identical values can stand only once. Screen size: about 220,000 compounds; about 2,600 (1.2%) were called active.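 Rule for the calls: active = activation above the mean of all tested compounds plus 3 SD, set per screening run (cut at about 8.8% in these data); inactive = the rest.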 The entries come from a sample that favours actives as a whole.

Target: Wee1-like protein kinase (Homo sapiens) (UniProt P30291)
Assay: Wee1 degradation inhibitors, primary screen, cell-based, HeLa, Wee1K328M-luciferase, luminescence (AID 1321);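 note: cells exposed to compound for 20 h before luminescence read; 0% = DMSO alone and 100% = MG132 at 30 µM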
Details: HeLa Luc-Wee1K328M stability, at 5 µM, stronger effect = higher value, 100% = proteasome inhibitor MG132 effect

Reporter increase, active:
CCN1/C(=C/C(=S)Nc2ccccc2)Sc2ccccc21 11.6%, Cc1ccc(NC(=O)CN2CCc3ccccc3C2)cc1 12.7%, Cc1ccccc1CSc1nnc(CCCCCNC(=O)OC(C)(C)C)o1 15.4%, Cc1ccc(N2CCN(S(=O)(=O)N(C)C)CC2)cc1Cl 13.4%, O=S(=O)(NCc1ccccn1)c1ccc(Br)s1 9.46%, Fc1ccc(COc2ccc(-c3nnco3)cc2)cc1 16.2%, O=C(CSc1ccccc1F)NC1CCS(=O)(=O)C1 (stereo unspecified) 12.3%, CC(C)c1ccc(Nc2ncccc2C#N)cc1 19.9%, CCN(CC)c1ccc(NC(=O)c2ccc(Cl)nc2)cc1 10.4%, COC(=O)CC1=NN(c2nc(C)cc(C)n2)C(=O)C1 15.3%, Brc1ccc2nc(N3CCCC3)sc2c1 18.3%, O=C(CNCc1cccs1)Nc1cc(S(=O)(=O)N2CCCC2)ccc1Cl 8.84%, Cc1cccc(/C(N)=N/OC(=O)c2ccccc2Cl)c1 11.3%, COc1ccc(CC(=O)n2nc(-c3cccnc3)nc2N)cc1 9.39%, O=C(CC1CCCCC1)NCc1ccc(F)cc1 8.97%, O=S(=O)(Nc1ncccn1)c1ccc(NS(=O)(=O)c2cccc(Cl)c2Cl)cc1 9.1%, CCc1ccc[n+](-c2nc([O-])sc2C=O)c1 10.2%, O=C(NNc1cc(Cl)cc(Cl)c1)c1c(F)cccc1Cl 9.07%, N#C/C(=C\c1ccc(-c2cccc([N+](=O)[O-])c2)o1)C(=O)NCCN1CCOCC1 9.19%

Reporter increase, inactive:
Cc1ccc(NC(=S)NCc2ccccc2Cl)c(C)c1 4.9%, COc1ccc(-c2[nH]ncc2CN(C)Cc2cc(C)[nH]n2)c(F)c1 -2.83%, FC(F)(F)c1cccc(-c2nc(COc3ccc(Cl)cc3Cl)no2)c1 1.86%, NC(=O)Cc1ccc2c(c1)[nH]c1ccccc12 0.52%, Fc1ccc(COc2cccc(-c3n[nH]c(=S)o3)c2)cc1 -0.05%, NS(=O)(=O)c1ccc(NC(=O)COC(=O)c2cc3ccccc3oc2=O)cc1 -2.85%, CN(CC(=O)Nc1ccc(F)cc1)CC(=O)Nc1ccc(Cl)c(S(=O)(=O)N2CCOCC2)c1 -2.59%, O=C(NC(=S)Nc1cccc2c(O)cccc12)c1cccc(Br)c1 -1.09%, Cc1cc(C)cc(NC(=O)C2CCN(c3nc(C)cc(C)n3)CC2)c1 -2.65%, O=C(O)c1ccc(/C=N/Nc2nc(N3CCCCC3)nc(N3CCCCC3)n2)cc1 -2.82%, O=C(c1[nH]ncc1-c1ccc(Cl)cc1)C1CO1 (stereo unspecified) -0.11%, C=CCc1ccc(OCCOc2cccc(/C=N/n3cnnc3)c2)c(OC)c1 0.6%, Cc1c(S(=O)(=O)NCc2ccccc2)c(=O)n(C)c(=O)n1C -0.22%, Cc1cc(C(F)(F)F)c(C#N)c(SCC(=O)NC2CC2)n1 -3.28%, Cc1ccc(S(=O)(=O)/N=C(/NC(=S)Nc2c(C)n(C)n(-c3ccccc3)c2=O)c2ccccc2)cc1 -0.69%, CC12C(=O)N(c3ccccc3)C(=O)C1C(c1ccccc1)N1CCCN12 (stereo unspecified) 1.06%, CC(=O)N1CC[n+]2c(-c3ccc([N+](=O)[O-])cc3)csc21 -3.06%, O=C(COc1ccc([N+](=O)[O-])cc1Cl)Nn1cnnc1 -0.06%, Oc1ccccc1/C=N/n1c(-c2cccs2)n[nH]c1=S -3.64%, COc1cccc(N(CC(=O)Nc2cccc(N(C)S(C)(=O)=O)c2)S(C)(=O)=O)c1 -1.32%, CC(C)(C)NC(=O)CN(C(=O)c1ccc(Cl)nc1)c1cccc2ccccc12 -1.92%, Cc1cc(C(=O)CSc2nc(N)cc(=O)[nH]2)c(C)n1Cc1ccco1 2.39%, COc1ccc(O)c(C(=O)c2cnc3onc(C(C)C)c3c2)c1 -2.73%, O=C1/C(=C/c2coc3ccc(O)cc3c2=O)SC(=S)N1c1ccccc1 -0.03%, CC(=O)Nc1ccc(NC(=S)NC(=O)/C=C/c2ccccc2)cc1 -3.02%, CCOc1ccc2nc(Nc3nc4ccc(NC(C)=O)cc4s3)sc2c1 1.97%, Cc1ccc(C(=O)NNc2ncnc3ccccc23)cc1 -1.2%, COc1ccc(NC(=O)C2CCC(CNc3c(N4CCCCC4)c(=O)c3=O)CC2)c(OC)c1 (stereo unspecified) 1.06%, CSCCC(Nc1nc2ccccc2s1)C(=O)O (stereo unspecified) 1.41%, O=P(O)(CN1CCCCCC1)C1Cc2ccccc2C1 2.27%, CCOC(=O)c1cc(Sc2ccccc2N)cc(C(=O)OCC)n1 -2.91%, COc1ccc(CNC(=O)CCC(=O)Nc2nnc(C(C)C)s2)cc1 0.8%, CCCCCOC(=O)NCCOC(=O)Nc1ccc(C(=O)OCC)cc1 3.09%, NS(=O)(=O)c1ccc(NC2=CC(c3ccc(F)cc3)N(c3ccc(S(N)(=O)=O)cc3)C2=O)cc1 (stereo unspecified) 0.72%, COCc1cc(=O)oc2cc(NS(=O)(=O)c3ccc(C)cc3)ccc12 5.18%, O=C(O)Cc1csc(-c2cccc(Oc3ccccc3)c2)n1 3.33% and -2.75%, Cc1ccc(NNC(=O)c2c(F)cccc2Cl)cc1Cl 0.76%, Clc1ccc(C[n+]2cc(-c3ccccc3)n3c2CCC3)cc1 -0.29%, COc1ccc(-n2ncc3c(N4CCCc5ccccc54)ncnc32)cc1 3.61%, S=c1[nH]nc(-c2ccncc2)n1/N=C/c1ccccc1Cl -0.32%, CCOC(=O)C1CCN(c2c(Nc3cc(C)cc(C)c3)c(=O)c2=O)CC1 -2.25%, CC(=O)NCc1ccc(S(=O)(=O)NC2CCN(Cc3ccccc3)CC2)cc1 0.4%, COC(=O)CC1=NN(c2ccccc2)C(=O)C1 -1.29%, CCOc1ccc(C2NC(=S)NC3=C2CCc2ccccc23)cc1 (stereo unspecified) 3.12%, CC1CCC(NC(=O)c2ccc(N3CCCC3=O)cc2)CC1 (stereo unspecified) 0.06%, O=C(CCN1c2ccccc2Sc2ccccc21)Nc1ccccc1 0.76%, O=C(Nc1ccc2nc3n(c(=O)c2c1)CCCCC3)c1ccccc1Cl 0.41%, CCOC(=O)c1nnn2c3ccccc3c(=O)n(C)c12 -0.3%, Nc1nc(Nc2ccccc2)nc(NCCO)c1[N+](=O)[O-] -3.26%, CC(=O)N(OCc1ccc(OC(C)C)c(Cl)c1)C(C)=O 2.11%, CCS(=O)(=O)N1CCC(C(=O)N2CCN(c3ccccc3)CC2)CC1 -1.23%, COc1ccc(CN2C(=O)C(C)S/C2=N/N=C/c2ccco2)cc1 (stereo unspecified) 5.4%, COC(=O)c1sccc1NN1C(=O)c2ccccc2C1=O -2.49%, OCCC1CN(Cc2cccc(O)c2)CCN1CCc1ccccc1 (stereo unspecified) -3.15%, COc1ccc(CCNC(=O)C(=O)Nc2ccc3nc4n(c(=O)c3c2)CCCCC4)cc1OC 1.04%, COc1c(N2CCN(C(=S)Nc3ccccc3F)C(C)C2)c(F)cc2c(=O)c(C(=O)O)cn(C3CC3)c12 (stereo unspecified) -0.39%, CCN1CCN(CC(=O)Nc2sc3c(c2C#N)CCC3)CC1 -0.82%, CCCCN(CCCC)CC(O)Cn1c2ccccc2c(=O)c2ccccc21 (stereo unspecified) 0.32%, CN1CCN(c2cc3c(cc2F)c(=O)c(C(=O)O)cn3CCF)CC1 -0.92%, CC(=O)OCCOCn1cnn2c(=O)c(Br)c(C)nc12 5.31%, Cc1ccc(NC(=O)CSCC(=O)NC2CCCCC2)cc1 0.26%, O=S(=O)(Nc1ccc(Cl)cn1)c1cnc(Cl)c(Br)c1 -0.3%, Cc1ccc(C(=O)Nc2nc(N)n(-c3ccccc3)n2)cc1 -0.93%, O=C(NCc1cccs1)C1CCN(S(=O)(=O)c2ccc(Cl)cc2)CC1 0.23%, COc1ccc(-c2csc(Nc3ccccn3)n2)cc1 0.98%, CCc1ccccc1NC(=O)CSc1nnc(CCNC(=O)OC(C)(C)C)o1 5.87%, CCN(CC)S(=O)(=O)c1ccc(NC(=O)CN(c2cccc(F)c2)S(C)(=O)=O)cc1 -1.26%, COc1cc(/C=N\Nc2nc(-c3cccs3)c(NC(C)=O)s2)ccc1O -1.53%, O=C1C2C3C=CC(C3)C2C(=O)N1c1ccc(S(=O)(=O)Nc2nccs2)cc1 (stereo unspecified) -1.57%, CN(C)S(=O)(=O)c1cccc(NC(=S)NCc2ccc3c(c2)OCO3)c1 3.85%, CCc1ccc(S(=O)(=O)Nc2ccc(C)c(NS(C)(=O)=O)c2)cc1 -2.18%, Cc1ccccc1N1CCN(CCCOc2ccc3c(C)cc(=O)oc3c2)CC1 -1.06%, C/C(=N\NC(=S)Nc1ccc(C)cc1)c1cc2ccccc2o1 5.15%, O=C(Nc1cc(C(F)(F)F)ccc1Cl)C(=O)N1CCCCC1 0.04%, CC#CC[N+](C)(C)CCCCCC 3.56%, O=C(COC(=O)c1ccc(F)cc1F)Nc1ncccn1 0.53%, CCOC(=O)c1c(NC(=O)c2cccs2)sc(C)c1C -0.63%
